Screening results (PubChem BioAssay)
AmpC detergent – qHTS Inhibitors of AmpC Beta-Lactamase (assay with detergent); AmpC hydrolysis of nitrocefin, absorbance 480 nm, 0.01% Triton; Potency, µM (top dose mostly 114 µM), for inactives: top-dose activity change, negative = inhibition, usual class: inhibitors; 370,000 tested, 0.041% active; AID 485294, 2010;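 also: 0% = no-compound wells and -100% = no-enzyme wells; nearly all actives have a fitted effect of over 25% in size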
Target sequence (P00811 whole entry, looked up): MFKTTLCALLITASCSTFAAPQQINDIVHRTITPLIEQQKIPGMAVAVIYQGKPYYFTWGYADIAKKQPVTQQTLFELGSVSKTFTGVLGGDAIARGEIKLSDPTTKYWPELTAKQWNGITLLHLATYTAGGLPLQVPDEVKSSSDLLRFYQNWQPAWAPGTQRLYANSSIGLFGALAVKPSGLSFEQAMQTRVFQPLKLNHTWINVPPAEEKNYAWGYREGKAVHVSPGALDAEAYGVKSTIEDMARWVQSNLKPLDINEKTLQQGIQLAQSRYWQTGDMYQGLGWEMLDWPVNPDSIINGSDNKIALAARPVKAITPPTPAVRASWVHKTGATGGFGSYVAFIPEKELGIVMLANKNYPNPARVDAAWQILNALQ
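AmpC (5.3 nM in the dispensed reagent) in 20 mM phosphate pH 7.0 with 0.01% (detergent screen) or 0.0001% Triton X-100 was preincubated with compounds for 15 min at room temperature. Nitrocefin was then added from an 800 uM solution, and hydrolysis was followed at 480 nm.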
Pf growth 48h – Primary qHTS for delayed death inhibitors of the malarial parasite plastid, 48 hour incubation. Potency, µM (top dose mostly 28.7 µM), for inactives: top-dose activity change, negative = inhibition, hits mostly inhibitors. AID 504832, 2011. 310,000 tested, 5.9% active. P. falciparum luciferase growth in erythrocytes, 48 h
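First compound was added to culture medium, then infected red cells at 0.1% parasitemia and 2% hematocrit (final). After incubation at 37 C under 5% CO2, luciferase detection reagent was dispensed and light output recorded.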
Pf growth 96h – Primary qHTS for delayed death inhibitors of the malarial parasite plastid, 96 hour incubation. 320,000 tested, 6.9% active. P. falciparum luciferase reporter growth, 96 h. AID 504834, 2011. Potency, µM (top dose mostly 28.7 µM), for the others: top-dose activity change, negative = inhibition, actives largely listed as inhibitors
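Plates of compound plus infected erythrocytes (2% hematocrit, 0.05% parasitemia final) incubate 96 hours, 37 C, 5% CO2. Detection reagent added; reduced luminescence from the parasites' luciferase reporter flags inhibition.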
AmpC inh no detg – qHTS Inhibitors of AmpC Beta-Lactamase (assay without detergent); AmpC nitrocefin hydrolysis, absorbance 480 nm, 0.0001% Triton; 330,000 tested, 0.52% active; AID 485341, 2010; P00811; Potency, µM (titrated, usually from 57.1 µM), inactives show top-dose activity change, negative = inhibition, actives largely listed as inhibitors;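 also: plate controls were no compound for no effect and no enzyme for full effect; nearly all actives have a fitted effect of over 20% in size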
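20 mM phosphate pH 7.0 + 0.01% (detergent screen) or 0.0001% Triton X-100; 5.3 nM AmpC reagent; cpd preinc 15 min RT; nitrocefin (800 uM stock) to start; A480 q20 s × 4 min; Activity was normalised to no-enzyme and no-compound control wells.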
AMA1 RON2 block – qHTS for Inhibitors of AMA1-RON; Towards Development of Antimalarial Drug Lead: Primary Screen; Plasmodium falciparum AMA1 (3D7) - RON2 peptide interaction; AlphaScreen AMA1-biotinylated RON2 peptide binding; Potency, µM (doses to about 58.2 µM), without a hit: top-dose activity change, negative = inhibition, actives largely listed as inhibitors; 360,000 tested, 0.2% active;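 also: 0% = vehicle wells and -100% = peptide control; nearly all actives have a fitted effect of over 45% in size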
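AMA1 (3D7) with his tag at 25 nM final met compounds first, then biotinylated RON2 peptide at 25 nM; detection used donor plus acceptor beads, 10 µg/mL apiece, read by AlphaScreen after 30 min at room temperature.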
HCV inh – qHTS Assay for Inhibitors of Hepatitis C Virus (HCV); Huh7.5.1 HCVcc-Cre infection, luciferase reporter, 44 h; Potency, µM (top dose mostly 41.8 µM), inactives show at the highest dose activity change, negative = inhibition, hits mostly inhibitors; 340,000 tested, 3.4% active
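Luciferase read-out (15 sec integration) after a 15 min room-temperature substrate step quantifies HCVcc-Cre infection. Cells, 1,000 per well, had compound added 4 h post-plating, then virus at ~0.5 moi, and were cultured 44 h.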
An asterisk follows results filed as active; ? = inconclusive; . = no result given; [ ] = remark or other dose. Hits are enriched below; roughly 11% of the tested compounds scored in any of these assays. Calls follow the shape of the dose curve; as a rule, active = well fitted curve in the direction sought with a large enough effect; inconclusive = small, poorly fitted or top-dose-only effect, or another doubt; inactive = no such curve, though single readings can be large; an effect the other way counts as inactive or inconclusive. Unless noted, % is scaled to controls: 0 for no effect and ±100 for the full control effect; potency is read from the fitted curve at half-maximal effect.

SMILES | AmpC detergent | Pf growth 48h | Pf growth 96h | AmpC inh no detg | AMA1 RON2 block | HCV inh
Cc1c(-c2ccc(Cl)cc2)[n+](=O)c(-c2ccccc2)cn1[O-] | 0% | 36% | 43% | -29% | -1% | -1%
O=C(Nc1ccc(O)cc1)c1cccc(Oc2ccc([N+](=O)[O-])cc2)c1 | -3% | -3% | ? | 19% | -2% | 11µM*
COc1cccc(C2CC(=O)Nc3c2c(=O)[nH]c2nc4ccccc4n32)c1 (centres undefined) | 0% | . | . | . | . | .
CCc1cc(=O)oc2cc(C)cc(OCC(=O)N3CCC(C(=O)NC(C)C)(c4ccccc4)CC3)c12 | 1% | 10µM* | 10µM* | 138% | -3% | ?
COc1ccc(CN(C)C2c3ccccc3-c3ccccc32)cc1 | 0% | ? | 12µM* | -22% | -9% | -3%
COc1cccc(C(C(=O)NC2CCCC2)N(C(=O)c2ccco2)c2ccc(NC(C)=O)cc2)c1OC (centres undefined) | 5% | 1µM* | 49% | 27% | -2% | -5%
COc1ccccc1N(C(=O)c1ccncc1)c1nc(-c2ccc([N+](=O)[O-])cc2)cs1 | ? | 9.3µM* | ? | 40% | -16% | ?
CCCC1OC2CC3C4CCC5=CC(=O)C=CC5(C)C4C(O)CC3(C)C2(C(=O)O)O1 (centres undefined) | 2% | 8% | -66% | -5% | -2% | 7%
Cc1ccc(-c2cc(-c3ccc(F)cc3)n[nH]2)c(O)c1 | -7% | 0% | ? | -26% | 88% | 13µM*
CCNC(=O)C1CC(=O)N(Cc2ccc(F)cc2)C(=Nc2ccc(OC)cc2)S1 (centres undefined) | -15% | 7.4µM* | ? | 28% | 2% | 27%
COc1cc(C(=S)N2CCOCC2)cc(OC)c1OS(=O)(=O)c1ccc(NC(C)=O)cc1 | -3% | 0% | 13µM* | 6% | -6% | -20%
COc1ccc(Nc2cc(C(=O)NCCCN(C)Cc3ccccc3)c3ccccc3n2)cc1OC | -3% | . | . | . | . | .
COCCNc1nnc(SCC(=O)NNC(=O)c2ccccc2)s1 | -8% | 15% | 18% | -21% | 91% | 2%
O=C(CCNS(=O)(=O)c1ccc2c(c1)CCN2C(=O)C1CC1)N1CCN(c2cccc(Cl)c2)CC1 | -8% | . | . | . | . | .
COc1cccc(-c2nnc(SCC(=O)OC(C)C)n2Cc2ccco2)c1 | 2% | -3% | 7.4µM* | 18% | 13% | 10%
C/C(=N\Nc1ccc([N+](=O)[O-])cc1)c1cccc(N)c1 | ? | 178% | 144% | -31% | -5% | -18%
CC(=O)Nc1cccc(C(=O)N(Cc2ccccc2)Cc2ccccc2)c1 | -8% | 2% | -21% | 71% | -5% | -7%
Cc1ccc(NC(=S)NC2CCCC2)cc1C | -12% | 37% | 17% | -19% | -4% | -13%
Cc1ccc([N+](=O)[O-])cc1NC(=O)Nc1cccc(F)c1 | 2% | 7.4µM* | ? | -50% | 8% | ?
CCCNS(=O)(=O)c1ccc2nc(NC(=O)c3ccc(F)cc3)sc2c1 | -7% | . | . | . | . | .
CN1CCN(c2cc(-c3cc(O)c4ncccc4c3)ccn2)CC1 | 2% | 12µM* | ? | 0% | . | .
O=C(c1ccncc1)N1CCCC(N2CCN(c3cccc(C(F)(F)F)c3)CC2)C1 (centres undefined) | 4% | -17% | ? | 173% | 24% | 7%
CCN(CC)C(=O)C1CCN(c2nnc(C)c3c(C)n(-c4ccc(Cl)cc4)nc23)CC1 | 19% | . | . | . | . | .
COc1ccc(NC(=O)CCS(=O)(=O)c2ccc3c(c2)n(C)c(=O)c(=O)n3C)cc1Cl | 15% | . | . | . | . | .
COc1cc(CN(C(=O)COc2ccc(C)c(C)c2)c2ccccn2)cc(OC)c1OC | 0% | . | . | . | . | .
SMILES | AmpC detergent | Pf growth 48h | Pf growth 96h | AmpC inh no detg | AMA1 RON2 block | HCV inh
COc1ccc(-c2nc(C)ncc2-c2ccc(Cl)cc2)c(O)c1 | 12% | 4.7µM* | 3.7µM* | 43% | -1% | -20%
CCN(Cc1nc2ccccc2c(=O)[nH]1)C(=O)COc1ccccc1Cc1ccccc1 | ? | ? | 8.3µM* | 49% | 0% | ?
COc1cc(C(=O)NC(=S)N(CCc2ccccc2)CCc2ccccc2)cc(OC)c1OC | -12% | 10µM* | 12µM* | 38% | -14% | ?
CCCCOc1ccc(CNC(=O)c2ccc(NC(=O)N3CCSc4ncccc43)cc2)cc1 | 21% | . | . | . | . | .
Cc1ccc(-n2c(C)cc(C(=O)C(=O)Nc3ccccc3)c2C)c(C)c1 | 27% | . | . | . | . | .
COc1cccc(/C=C2\SC(=S)N(CCCC(=O)N3CCCC3)C2=O)c1 | -4% | 13µM* | 4.1µM* | 87% | -9% | ?
CCOC(=O)N1CCN(C(=O)c2ccc3nc4ccsc4c(=O)n3c2)CC1 | -8% | 2% | 8.3µM* | 0% | 3% | 1%
CCc1ccccc1Nc1nc(N)nc(COC(=O)CCNS(=O)(=O)c2ccccc2)n1 | ? | 12µM* | ? | -33% | 33% | 3%
Cc1cc(C(C)(C)C)oc1C(=O)N(CC(=O)NC1CCCC1)c1c(C)cccc1C | -7% | ? | ? | 66% | -8% | 10µM*
COCc1ccc(C(=O)Nc2ccccc2C(=O)NCc2cccnc2)cc1 | 2% | -28% | 19% | -16% | 8% | 3%
COc1ccc(N(CCCN2C(=O)c3cccc4cccc(c34)C2=O)C(=O)c2cccs2)cc1 | ? | -13% | ? | -23% | 15% | ?
Cc1cccc(N(C(=O)c2snc(C(N)=O)c2N)C(C(=O)NCC2CCCO2)c2ccc(N(C)C)cc2)c1 (centres undefined) | 0% | 13µM* | 40% | -9% | 2% | -10%
COc1ccc(Nc2nc3ccccc3c3nnc(C)n23)cc1Cl | 2% | . | . | . | . | .
CC(=O)N1CCCN(Cc2nc(C3(c4ccc(C)cc4)CCCC3)no2)CC1 | -6% | -7% | -14% | 175% | -3% | 7%
CSc1ccc(CNCCCN(C)C)cc1 | -9% | ? | 63% | -17% | 5% | 5µM*
CN(C)c1cccc(-c2cc(Nc3ccc(C(C)(C)C)cc3)ncn2)c1 | . | . | . | . | -12% | .
